High-throughput results from PubChem BioAssay.
VACV mCherry inh – inhibitors of vaccinia virus infection (mCherry reporter signal); Vaccinia virus mCherry reporter infection, fluorescence; Potency, µM (doses to about 36.5 µM), without a hit: at the top dose activity change, negative = inhibition, actives largely listed as inhibitors; actives 0.63% (n = 310,000); AID 720579; calls by dose curve; tested in A549 cells; note: potency is the fitted concentration of half-maximal effect; % is set by controls: 0 for no effect and ±100 for the full control effect; nearly all actives have a fitted effect of over 35% in size
AmpC no deterg – AmpC beta-lactamase inhibition without detergent. P00811. AmpC nitrocefin hydrolysis, absorbance 480 nm, 0.0001% Triton. Potency, µM (titrated, usually from 57.1 µM), without a hit: at the top dose activity change, negative = inhibition, hits mostly inhibitors. actives 0.52% (n = 330,000);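 note: potency is the fitted concentration of half-maximal effect; plate controls were no compound for no effect and no enzyme for full effect; nearly all actives have a fitted effect of over 20% in size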
Target sequence (P00811 whole entry, looked up): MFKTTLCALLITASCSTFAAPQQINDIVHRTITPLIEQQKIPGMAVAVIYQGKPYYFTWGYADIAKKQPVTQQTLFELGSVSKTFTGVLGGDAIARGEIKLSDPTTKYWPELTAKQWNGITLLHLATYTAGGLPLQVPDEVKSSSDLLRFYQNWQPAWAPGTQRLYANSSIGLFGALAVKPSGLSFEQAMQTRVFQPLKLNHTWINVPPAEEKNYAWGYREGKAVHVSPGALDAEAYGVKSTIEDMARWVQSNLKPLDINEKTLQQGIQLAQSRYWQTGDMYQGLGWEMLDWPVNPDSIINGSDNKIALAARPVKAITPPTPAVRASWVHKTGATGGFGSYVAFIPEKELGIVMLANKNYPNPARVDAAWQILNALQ
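AmpC (5.3 nM in the dispensed reagent) in 20 mM phosphate pH 7.0 with 0.01% (detergent screen) or 0.0001% Triton X-100 was preincubated with compounds for 15 min at room temperature. Nitrocefin was then added from an 800 uM solution, and hydrolysis was followed at 480 nm.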
AmpC inh detg – blocks E. coli AmpC beta-lactamase in detergent assay; P00811; AmpC hydrolysis of nitrocefin, absorbance 480 nm, 0.01% Triton; Potency, µM (highest dose often 114 µM), inactives show at the highest dose activity change, negative = inhibition, hits mostly inhibitors; actives 0.041% (n = 370,000);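 note: potency is the fitted concentration of half-maximal effect; 0% = no-compound wells and -100% = no-enzyme wells; nearly all actives have a fitted effect of over 25% in size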
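AmpC (5.3 nM in the dispensed reagent) in 20 mM phosphate pH 7.0 with 0.01% (detergent screen) or 0.0001% Triton X-100 was preincubated with compounds for 15 min at room temperature. Nitrocefin was then added from an 800 uM solution, and hydrolysis was followed at 480 nm.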
SARS PLpro yeast-1 – inhibitors of SARS-CoV papain-like protease in yeast; S. cerevisiae expressing SARS-CoV PLpro, growth rescue; Potency, µM (titrated, usually from 32.9 µM), for the others: top-dose activity, positive = growth rescue, hits mostly activators; actives 0.19% (n = 330,000); AID 485353; calls by dose curve; note: potency is the fitted concentration of half-maximal effect; 0% is about no effect; nearly all actives have a fitted effect of over 55% in size
VACV Venus inh – vaccinia inhibition (Venus reporter); Vaccinia virus Venus reporter expression, fluorescence; Potency, µM (highest dose often 36.5 µM), inactives show at the highest dose activity change, negative = inhibition, usual class: inhibitors; actives 0.46% (n = 330,000); AID 720580; calls by dose curve; tested in A549 cells; note: potency is the fitted concentration of half-maximal effect; % is set by controls: 0 for no effect and ±100 for the full control effect; nearly all actives have a fitted effect of over 30% in size
SARS PLpro yeast-2 – Rescues yeast growth by inhibiting SARS-CoV PLpro; shares compounds with SARS PLpro yeast-1; yeast expressing SARS-CoV PLpro, growth phenotype rescue; calls only; actives 19% (n = 1,000); AID 652038; call rule not given here
Active calls of the source: *; i = inactive; ? = inconclusive; nt = not tested or not shown; + = active, no number. Only some compounds are listed: those with a hit (about 1.3% of all), similar ones and a draw of the others. Unless noted, calls come from the whole dose curve; as a rule, active = well fitted curve in the direction sought with a large enough effect; inconclusive = small, poorly fitted or top-dose-only effect, or another doubt; inactive = no such curve, though single readings can be large; an effect the other way counts as inactive or inconclusive.

SMILES | VACV mCherry inh | AmpC no deterg | AmpC inh detg | SARS PLpro yeast-1 | VACV Venus inh | SARS PLpro yeast-2
Cc1ccc(NC(=O)CN(C)S(=O)(=O)c2cnc[nH]2)cc1 | -16% | nt | 19% | nt | -11% | nt
CC(=O)/C(=C\c1ccccc1)CC(=O)O | i | nt | nt | nt | 0% | nt
COC(=O)c1ccc(CN2CCOc3ccc(CN4CCC(O)(c5cccnc5)CC4)cc3C2)cc1 | -26% | nt | nt | nt | -26% | nt
Cn1cccc1C(=S)N=P(C1CCCCC1)(N1CCOCC1)N1CCOCC1 | i | -4% | -7% | 2.8µM* | -6% | i
O=C(NCCN1CCOCC1)c1cnn(-c2nccc(-c3ccccc3F)n2)c1C1CC1 | -1% | nt | nt | nt | ? | nt
Cc1[nH]n2c(=O)cc(-c3ccc([N+](=O)[O-])cc3)nc2c1-c1ccccc1 | -16% | nt | nt | nt | -14% | nt
c1ccc(C2Nc3ccccc3-c3nc4ccccc4n32)cc1 (configuration not stated) | nt | -59% | 1% | -25% | nt | nt
Cc1cc(/C=N/NC(N)=S)c(C)n1-c1cccc(Cl)c1 | -22% | -34% | -5% | 3% | -15% | nt
N#C/C(=C\c1cc(Br)c(O)c(Br)c1)c1nc2ccccc2c(=O)[nH]1 | -11% | nt | -1% | nt | -3% | nt
COc1cccc(C(NC(C)=O)c2ccc3cccnc3c2O)c1 (configuration not stated) | ? | -17% | -9% | 3.2µM* | ? | i
CCc1ccc(CNC(=O)CCCn2nc(C)n3ccnc3c2=O)cc1 | i | -16% | -12% | ? | -2% | i
Cc1c(C(=O)N2CCN(C)CC2)sc2ncnc(NCC3(c4ccccc4)CCOCC3)c12 | i | nt | nt | nt | 0% | nt
CCC1(C2CCN(C(=O)c3ccc(C)c(C)c3)CC2)NC(=O)N(CCc2scnc2C)C1=O (configuration not stated) | i | nt | nt | nt | -7% | nt
CC1OC(OC2C=C3CCC4C(CCC5(C)C(c6ccc(=O)oc6)CCC45O)C3(C)CC2)C(O)C(OC2OC(CO)C(O)C(O)C2O)C1O (configuration not stated) | 0.28µM* | nt | nt | nt | 0.0032µM* | nt
O=C(/C=C/c1ccccc1Cl)c1ccccc(=O)c1O | 10µM* | ? | -1% | ? | ? | +
O=c1cc(CO)oc(C(Nc2ccccn2)c2ccccc2Cl)c1O (configuration not stated) | -12% | -25% | -12% | 13µM* | -22% | i
CN1CCCC(CN(C)C(=O)c2cnn(-c3nccc(-c4ccccc4C(F)(F)F)n3)c2C2CC2)C1 (configuration not stated) | 0% | nt | nt | nt | -5% | nt
Cn1c(=O)n(C)c2cc([N+](=O)[O-])c(N3CCN(C(=O)c4cccc(F)c4)CC3)cc21 | -27% | 99% | 2% | 0% | -17% | nt
Cc1cccc(NCc2ccc(O)c3ncccc23)c1C | -26% | -14% | 3% | 4% | -14% | nt
COc1cc(/C=N/n2cc(-c3ccccc3)[nH]c2=S)cc(OC)c1O | nt | -32% | -8% | -3% | nt | nt
O=c1c2ccccc2nc(N/N=C/c2c(O)ccc3ccccc23)n1O | nt | -51% | -9% | 13µM* | ? | +
Cc1ccc(NC(=O)CN(C)S(=O)(=O)c2cccc3nsnc23)cc1 | nt | 0.16µM* | -1% | -5% | ? | nt
Fc1ccccc1OCCCCCN1CCCC1 | -8% | 12% | -8% | 2.5µM* | -4% | i
COCc1cc(C)nc(OCC(=O)N/N=C/c2ccc(-c3cc([N+](=O)[O-])ccc3C)o2)c1C#N | -14% | -10% | 4% | -1% | -10% | nt
CCOC(=O)c1[nH]c(CSc2nnc(-c3ccc(OC)cc3)o2)c(C(=O)OCC)c1C | 3% | -11% | -8% | 3.2µM* | 6% | i
CC(C)COc1cccc(C(=O)N(C)CC(=O)Nc2cccc3ccccc23)c1 | -24% | 48% | nt | 14µM* | -16% | i
CCCCCCN1C[C@H](n2cc(C3CC3)nn2)[C@@H](O)C[C@@H]1c1ccccc1 | ? | nt | nt | nt | 11µM* | nt
CC(NC(=O)c1cc(F)ccc1F)c1nnc2n1CCN(Cc1ccccc1O)CC2 (configuration not stated) | -2% | nt | nt | nt | 0% | nt
O=C(NCCN1CCOCC1)c1cnn(-c2nccc(-c3ccccc3C(F)(F)F)n2)c1C1CC1 | -8% | nt | nt | nt | -8% | nt
